NALP1 inh: blocks the NALP1 inflammasome reconstituted in yeast; S. cerevisiae NALP1/ASC/caspase-1 growth, X-gal OD620, 72 h; inhibition, % at 10 µM; actives 0.61% (n = 280,000); in the data active means inhibition mostly above about 24%, no sharp cut-off; inactive means mostly below about 32%
NLRP3 yeast inh: NALP3 inhibition in yeast. Yeast reconstituted NLRP3/ASC/caspase-1, beta-gal luminescence, 24 h. inhibition, % at 10 µM. actives 0.39% (n = 330,000). AID 2825;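 active means inhibition of 50% or more; inactive means inhibition below 50%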
Bfl-1 A1 inh: inhibitors of the anti-apoptotic protein A1, read as caspase activation. MEF A1-2A-BIM cells, Caspase-Glo 3/7 luminescence, 3 h; percent of clofoctol response, vehicle zero. actives 0.066% (n = 330,000). caspase activation, % (concentration not given with the values);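 active means over half of replicate activation scores above 10%, or exactly half above 10 with the replicate mean above 10; inconclusive means replicate mean below 10 yet half the replicates above 10; inactive means over half of replicates below 10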
CHT allo act: human CHT allosteric activation; B-score at 10 µM; CHT-expressing cells, membrane potential dye, choline EC20; stronger effect = higher value; LV-AA mutant CHT in HEK293 cells; actives 0.49% (n = 310,000); AID 488977; Q9GZV3;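 active means initial fluorescence not abnormally high and integrated response B-score, plate-corrected, over 3 SD above library mean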
Target sequence (Q9GZV3 whole entry, looked up): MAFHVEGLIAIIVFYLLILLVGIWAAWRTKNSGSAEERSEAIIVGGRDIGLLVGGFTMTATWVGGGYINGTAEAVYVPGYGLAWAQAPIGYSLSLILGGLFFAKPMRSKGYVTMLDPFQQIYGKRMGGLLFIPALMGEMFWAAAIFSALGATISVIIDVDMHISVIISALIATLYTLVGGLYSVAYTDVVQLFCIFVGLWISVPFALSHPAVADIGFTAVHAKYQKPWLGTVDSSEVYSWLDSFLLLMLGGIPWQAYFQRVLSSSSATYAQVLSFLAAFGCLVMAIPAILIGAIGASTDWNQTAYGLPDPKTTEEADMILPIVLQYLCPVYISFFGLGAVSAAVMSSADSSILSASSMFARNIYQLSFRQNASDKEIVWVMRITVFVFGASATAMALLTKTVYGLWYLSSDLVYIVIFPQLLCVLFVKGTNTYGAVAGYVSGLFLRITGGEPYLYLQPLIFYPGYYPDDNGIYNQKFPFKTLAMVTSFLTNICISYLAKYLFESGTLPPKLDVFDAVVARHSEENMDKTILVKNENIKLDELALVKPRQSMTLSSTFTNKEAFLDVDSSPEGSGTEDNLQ
Mot1-301 SUMO: SUMOylation pathway inhibition by Mot1-301 growth rescue; growth rescue, % at 18.8 µM; AID 2716; S. cerevisiae Mot1-301 growth rescue, ATP luminescence, 38.5C; percent above DMSO median, 100 means doubled; actives 1% (n = 320,000);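 active means every valid replicate shows activation above 250% relative to neutral control wells; inactive means the rest, any valid replicate at or below 250%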
CHT inh: inhibits the human high affinity choline transporter | CHT-expressing cells, membrane potential dye, choline response; stronger effect = lower value | B-score at 10 µM | actives 0.86% (n = 310,000);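 active means B-score over 3 SD under the library average, and starting fluorescence ratio not unusually high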;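 further: choline stimulus applied at its EC90 after an EC20 pre-addition; B-score computed on integrated fluorescence ratio after choline addition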
Large screens that a line does not name were inactive. Compounds with a hit are over-represented: about 3% of the library has one in this group of screens.

COc1ccc(NS(=O)(=O)c2cccc(C(=O)NCC(c3cccs3)N3CCOCC3)c2)cc1 (centres undefined)	none (no result: NALP1 inh, CHT allo act, CHT inh)
CC(C)(C)C(=O)COC(=O)c1ccccc1O	NALP1 inh 37
Cc1ccc(NC(=O)Cn2nnc(C(=O)NCc3ccc(Cl)cc3)c2N)cc1F	none
CC(NC(=O)c1ccc(NC(=O)CC2SC(N3CCCC3)=NC2=O)cc1)c1ccc(F)cc1 (centres undefined)	none (no result: NALP1 inh, CHT allo act, CHT inh)
CN(C(=O)COC(=O)CCC(=O)c1ccc(F)cc1)C1CCCCC1	none (no result: NALP1 inh, CHT allo act, CHT inh)
COc1ccc(NS(=O)(=O)c2ccc(F)c(F)c2F)cc1S(=O)(=O)N1CCOCC1	none (no result: NALP1 inh, CHT allo act, CHT inh)
O=C(COC(=O)Cn1cc(C(F)(F)F)ccc1=O)NCc1ccccc1	none (no result: NALP1 inh, Bfl-1 A1 inh, CHT allo act, Mot1-301 SUMO, CHT inh)
Cc1c(C(=O)Nc2ccccc2F)sc2ncn(CC(=O)N3CCOCC3)c(=O)c12	none
O=C(COC(=O)/C=C/c1ccccc1[N+](=O)[O-])NNC(=O)c1ccc(F)cc1	none (no result: NALP1 inh, Bfl-1 A1 inh, CHT allo act, Mot1-301 SUMO, CHT inh)
CCCCN(C(=O)COC(=O)COc1c(C)cc(C)cc1C)c1c(N)n(CCC)c(=O)[nH]c1=O	Mot1-301 SUMO 287 (no result: NALP1 inh)
O=C(Nc1ccc(Cl)cc1)NN1CC(=O)N(c2cccc(C(F)(F)F)c2)CC1=O	none (no result: NALP1 inh)
Cc1cc(NS(=O)(=O)c2ccc(NC(=O)c3ccco3)cc2)nc(C)n1	none
CCOC(=O)Cc1c(C)nc2c(-c3ccc(OC)cc3)c(C)nn2c1C	NALP1 inh 43
CC(C)C1C(c2ccccc2)N(C)C(c2ccccc2)CC1(O)c1ccccc1 (centres undefined)	Mot1-301 SUMO 379
c1cc(CNC23CC4CC(CC(C4)C2)C3)ccn1	NALP1 inh 27
COCc1[nH][nH]c(=O)c1C=Nc1ccc(Cl)cc1	none
COc1ccc(S(=O)(=O)Nc2c(C)n(C)n(-c3ccccc3)c2=O)cc1C(=O)O	Mot1-301 SUMO 274
COc1ccc(NC(=O)CSc2ccccn2)cc1	none
CC(C)(C)c1cc(NCCCn2ccnc2)n2ncc(-c3ccccc3)c2n1	none
CCN(CC)C(=O)c1sc(NC(=O)Cc2ccccc2)c(C#N)c1C	none (no result: Mot1-301 SUMO)
CCn1c(=O)c2c(nc(SCC(=O)Nc3ccccc3)n2C)n(C)c1=O	none
COc1ccc(-c2cc(C(F)(F)F)c(C#N)c(SCC(=O)O)n2)cc1OC	Mot1-301 SUMO 304
Cc1cccc(/C(N)=N/OC(=O)C23CC4CC(CC(C4)C2)C3)c1	NALP1 inh 59
O=C(NCc1ccccc1)c1ccc(CN2CCC(Cc3ccccc3)CC2)cc1	none
O=C(C[n+]1cc(Br)cc(Br)c1)c1ccc(-c2ccccc2)cc1	none
Cc1noc(NS(=O)(=O)c2ccc(NC(=O)c3cnc4scc(C)n4c3=O)cc2)c1C	none (no result: NALP1 inh)
Cc1ccnc(SCCn2c(N3CCN(C)CC3)nc3c2c(=O)n(C)c(=O)n3C)n1	none
Cc1sc2ncnc(NCC3(N4CCOCC4)CCCCC3)c2c1C	NALP1 inh 44
CCN=c1sc(C(=O)NCCc2ccccc2)cc(=O)n1CC	NALP1 inh 16
CCn1c(COc2ccccc2C)nnc1SCC(=O)OC	NALP1 inh 22
COc1ccc(NC(=S)N(C(C)C)C2CCN(C(C)C)CC2)cc1Cl	NALP1 inh 47
CCc1noc(C)c1C(=O)Nc1nc(-c2cc(C)ccc2C)c(C)s1	none
CC(NCC(O)COC1CCC(C(C)(C)C)CC1)c1ccccc1 (centres undefined)	NALP1 inh 25
CC(C)=CCOc1c2ccoc2c(OCC=C(C)C)c2oc(=O)ccc12	none (no result: NALP1 inh, Bfl-1 A1 inh, CHT allo act, Mot1-301 SUMO, CHT inh)
Cc1cc(C)c(CSc2nnnn2-c2ccc(C(=O)O)cc2)c(C)c1	Mot1-301 SUMO 581
CCOc1ccc(C(=O)CC(C(=O)O)N2CCCCC2)cc1 (centres undefined)	none (no result: NALP1 inh, CHT allo act, CHT inh)
O=C(OCC(=O)N1CCc2ccccc21)[C@@H]1CC(O)CN1S(=O)(=O)c1ccc(Cl)cc1 (some centres undefined)	none (no result: NALP1 inh, CHT allo act, CHT inh)
O=C(Nc1cccc(N=Cc2cc(Cl)cc(Br)c2O)c1)c1ccco1	CHT inh -7.1
O=C1CC(N2CCN(c3ccc(F)cc3)CC2)C(=O)N1c1ccc(F)cc1 (centres undefined)	none
Cc1cccc(N2C(=O)/C(=C/c3ccccn3)SC2=S)c1	none
COC(=O)c1cc(CSc2nc3ccccc3c(=O)n2C)oc1C	NALP1 inh 24
Cc1ccccc1NC(=O)c1ccc(NC(=O)C2CCCO2)cc1 (centres undefined)	none
CSCCC(NS(=O)(=O)c1ccc(Cl)cc1)C(=O)OCC(=O)N(C(C)C)C(C)C (centres undefined)	NALP1 inh 35
O=S(=O)(NC1CCN(S(=O)(=O)c2c(F)cccc2F)CC1)c1ccc2c(c1)OCCO2	none (no result: NALP1 inh, CHT allo act, CHT inh)
O=C(NNc1cccc(Cl)c1)c1cccnc1Cl	Mot1-301 SUMO 344
COc1ccc2cnn(-c3ccc(C)cc3)c(=O)c2c1OC	NALP1 inh 64
Nc1c(Cl)ncnc1N1CCCC1	none
O=C(CN1C(=O)NC2(CCOc3ccccc32)C1=O)c1ccc(Br)cc1 (centres undefined)	none
COc1ccc(-c2[nH]ncc2CN2C[C@@H]3CCC[C@H]2C3)c(F)c1	none
O=C(CSc1nnnn1-c1ccccc1)NCc1cccs1	none
CN(c1ccc(OCC(=O)Nc2ccc3[nH]c(=O)[nH]c3c2)cc1)S(=O)(=O)c1ccc(Cl)cc1	NALP1 inh 42
COc1ccc(CCNCC(=O)Nc2ccc(C)c(S(=O)(=O)N(C)C)c2)cc1OC	NALP1 inh 36
NS(=O)(=O)c1ccc(CCNC(=O)c2cc(-c3ccccn3)nc3ccc(Br)cc23)cc1	NALP1 inh 41
O=[N+]([O-])c1cc(/C=N/O)ccc1Oc1ccccc1Cl	Mot1-301 SUMO 266
COc1cc(O)c(C(CC(=O)N2CCCC(C)C2)c2ccc(N(C)C)cc2)c(OC)c1 (centres undefined)	none
Cc1ccccc1NC(=O)c1cnn(-c2ccccc2)c1C	none
CCCc1nnc(NS(=O)(=O)c2ccc(OC)cc2)s1	Mot1-301 SUMO 774
Cc1ccc(S(=O)(=O)c2c(COC(=O)c3ccccc3Cl)c(-c3ccccc3)nn2C)cc1	NALP1 inh 42
COc1ccc(OC)c(S(=O)(=O)N2CCC(C(=O)NCc3ccccn3)CC2)c1	none
CCCCN=C1NC(=O)C(CC(=O)Nc2ccc(Cl)cc2)S1 (centres undefined)	Mot1-301 SUMO 306
CCc1nnc(NC(=O)CSc2nnc(-c3cccnc3)n2CC)s1	NALP1 inh 40 (no result: Mot1-301 SUMO)
Cc1cc(Cl)c(OCCCn2ccnc2)c(Br)c1	NALP1 inh 50

Screens deposited in PubChem BioAssay by several laboratories.
